Reference: PubChem BioAssay AID1259313 (Sanford-Burnham Center for Chemical Genomics, 2017)
Among all 340,000 compounds or so, about 8,500 (2.5%) were called active. Only a selection was taken, and actives are over-represented in it overall. A number with no mark means an inactive call.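 Rule for the calls: active = melting temperature shift of at least 10% of the positive control shift, at one fixed dose; inactive = the rest.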

Tested on: Glutamate receptor ionotropic, NMDA 3A (GRIN3A) ligand-binding domain
Assay: binders of NR3A ligand-binding domain, primary screen, biophysical, differential scanning fluorimetry, uHTS (AID 1259313)
Settings: NR3A LBD differential scanning fluorimetry, at 25 µM, hits give high values

For `O=C(COC(=O)c1ccccc1)Nc1ccc(Cl)cc1C(=O)c1ccccc1`, the Tm shift relative to glycine control was 12.2% (active).
With `COc1ccc(N2C(=O)/C(=C/c3ccco3)C(=O)NC2=S)cc1` the Tm shift relative to glycine control was 10.6% (active).
For `CCCCCCCCCCCCn1ccc(=N)cc1`, the Tm shift relative to glycine control was 20.8% (active).

In order of falling Tm shift relative to glycine control:
1. CN1CCN(C(=S)SCC(=O)Nc2ccc(Cl)cc2C(=O)c2ccccc2)CC1  3.94%
2. CC[N+]1(C)CCCC(OC(=O)C(O)(c2ccccc2)c2ccccc2)C1 (stereo not given)  1.89%
3. CCN1C(=O)NC(=O)C2(CCCC2)C1=O  1.88%
4. CCNc1nc2[nH]c(=O)c3c(c2s1)OC(N)=C(C#N)C3c1cccs1 (stereo not given)  1.75%
5. O=C1NC(=O)N(Cc2ccco2)C(=O)/C1=C\c1ccc(-c2ccc(F)cc2)o1  0.53%
6. CC1=C(C(=O)Nc2ccccc2)S(=O)(=O)CCO1  0.53%
7. Cc1cc(N2C(=O)C3CCCN3C2c2ccc(Cl)c(Cl)c2)no1 (stereo not given)  0.27%
8. CCN1C(=O)C(=Cc2c(C)n(CC(=O)NCC3CCCO3)c3ccccc23)C(=O)N(CC)C1=S (stereo not given)  0.27%
9. COCCNC(=O)CN1C2CCC1CC(O)(c1cccnc1)C2 (stereo not given)  0.09%
10. O=C(Nc1cccc2ccccc12)N1CCC2(CC1)OCCO2  0%
11. O=C(CCNS(=O)(=O)c1ccccc1)Nc1ccc(Cl)cc1C(=O)c1ccccc1  -5.82%
12. COc1cccc(N2C(=O)NC(=O)/C(=C\c3ccc([N+](=O)[O-])s3)C2=O)c1  -7.7%
